Results published in PubChem BioAssay AID1159580 (chemical genetic matrix, 2015).
The whole screen tested about 5,500 compounds, of which about 2,000 (36%) were called active. Inconclusive results (about 18%) are left out. Rule as the data show it: active = normalized growth mostly below about 0.91 (no sharp cut-off); inconclusive = no clear call, values can overlap the other calls; inactive = mostly above about 0.92. This is one part of the list.

Assay: chemical genetic growth profiling, strain panel (AID 1159580);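 also: tested at 20 µM; growth read once vehicle control cultures reached saturation at 30 °C; 1 = growth at the plate median or of vehicle wells; lower values mean less growth of the strain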
Conditions: S. cerevisiae deletion strains, growth OD
[1] = locus YAL040C, strain CLN3, stronger effect = lower value
[2] = locus YDR150W, strain NUM1, stronger effect = lower value
[3] = locus YER002W, strain NOP16, stronger effect = lower value
[4] = locus YJR075W, strain HOC1, stronger effect = lower value
[5] = locus YNL128W, strain TEP1, stronger effect = lower value
[6] = locus YNL153C, strain GIM3, stronger effect = lower value
[7] = locus YNL197C, strain WHI3, stronger effect = lower value
[8] = locus YNL224C, strain SQS1, stronger effect = lower value
[9] = locus YOR083W, strain WHI5 (second series), stronger effect = lower value
[10] = locus YPL241C, strain CIN2, stronger effect = lower value
[11] = locus YGR078C, strain PAC10, stronger effect = lower value
[12] = locus YNL322C, strain KRE1, stronger effect = lower value
[13] = locus YHR030C, strain SLT2, stronger effect = lower value

Measured: normalized growth

NCC(O)c1cc(O)c(O)cc1F (stereo not given)
inactive: [1] 1 | [2] 1.02 | [3] 1.01 | [4] 1.03 | [5] 1.03 | [6] 1.01 | locus YNL175C, strain NOP13, stronger effect = lower value 0.978 | [7] 0.994 | [8] 1.01 | [9] 1.04 | [10] 1.01

NC(Cc1cc(O)c(O)cc1O)C(=O)O (stereo not given)
inactive: [1] 1 | locus YCL061C, strain MRC1 (second series), stronger effect = lower value 0.967 | locus YDR363W, strain ESC2, stronger effect = lower value 0.977 | [3] 1.01 | [11] 0.979 | [4] 0.956 | [5] 0.976 | [7] 0.98 | [8] 1.03 | [12] 0.942 | [9] 1.01

NCCc1cc(O)c(O)cc1O
active: locus YAL021C, strain ccr4, stronger effect = lower value 0.856 | locus YBR231C, strain swc5, stronger effect = lower value 0.884 | locus YDR069C, strain doa4, stronger effect = lower value 0.833 | locus YEL003W, strain gim4, stronger effect = lower value 0.908 | locus YER015W, strain faa2, stronger effect = lower value 0.887 | locus YER155C, strain BEM2 (second series), stronger effect = lower value 0.847 | locus YGL173C, strain kem1, stronger effect = lower value 0.838 | locus YHR027C, strain rpn1, stronger effect = lower value 0.9 | locus YJL164C, strain tpk1, stronger effect = lower value 0.914 | locus YJL166W, strain qcr8, stronger effect = lower value 0.877 | locus YLR342W, strain FKS1, stronger effect = lower value 0.861 | locus YMR058W, strain fet3, stronger effect = lower value 0.697 | locus YNL209W, strain ssb2, stronger effect = lower value 0.899 | locus YNL248C, strain rpa49, stronger effect = lower value 0.807 | locus YOR106W, strain vam3, stronger effect = lower value 0.805 | locus YPL051W, strain arl3, stronger effect = lower value 0.854 | locus YPL106C, strain sse1, stronger effect = lower value 0.847
inactive: locus YAL026C, strain drs2, stronger effect = lower value 0.924 | locus YAL030W, strain snc1, stronger effect = lower value 0.938 | locus YBL061C, strain skt5, stronger effect = lower value 0.948 | locus YBR009C, strain hhf1, stronger effect = lower value 0.963 | locus YBR023C, strain chs3, stronger effect = lower value 0.94 | locus YBR171W, strain sec66, stronger effect = lower value 0.983 | locus YBR279W, strain paf1, stronger effect = lower value 0.948 | locus YCL011C, strain gbp2, stronger effect = lower value 0.96 | locus YCL016C, strain dcc1, stronger effect = lower value 0.962 | locus YCL061C, strain MRC1, stronger effect = lower value 0.934 | locus YCL069W, strain vba3, stronger effect = lower value 0.966 | locus YCR088W, strain abp1, stronger effect = lower value 0.999 | locus YDL005C, strain med2, stronger effect = lower value 1.01 | locus YDL040C, strain nat1, stronger effect = lower value 0.995 | locus YDR001C, strain nth1, stronger effect = lower value 1 | locus YDR137W, strain rgp1, stronger effect = lower value 0.993 | locus YDR159W, strain sac3, stronger effect = lower value 1.02 | locus YDR195W, strain ref2 0.97 | locus YDR297W, strain sur2, stronger effect = lower value 0.941 | locus YDR334W, strain swr1, stronger effect = lower value 0.951 | locus YDR335W, strain msn5, stronger effect = lower value 0.924 | locus YDR392W, strain spt3, stronger effect = lower value 0.882 | locus YEL037C, strain rad23, stronger effect = lower value 0.964 | locus YEL061C, strain CIN8 (second series), stronger effect = lower value 0.987 | locus YER016W, strain bim1, stronger effect = lower value 0.967 | locus YER111C, strain swi4, stronger effect = lower value 0.966 | locus YFR010W, strain ubp6, stronger effect = lower value 0.921 | locus YGL167C, strain pmr1, stronger effect = lower value 0.976 | locus YGL227W, strain vid30, stronger effect = lower value 1.01 | locus YGL240W, strain doc1, stronger effect = lower value 0.917 | locus YGL253W, strain hxk2, stronger effect = lower value 0.963 | locus YHR013C, strain ard1, stronger effect = lower value 0.954 | [13] 0.975 | locus YHR079C, strain IRE1, stronger effect = lower value 0.938 | locus YHR142W, strain chs7, stronger effect = lower value 0.949 | locus YJL092W, strain hpr5, stronger effect = lower value 0.953 | locus YJL095W, strain BCK1 (second series), stronger effect = lower value 0.964 | locus YJL095W, strain BCK1, stronger effect = lower value 0.989 | locus YJL115W, strain asf1, stronger effect = lower value 0.984 | locus YJL129C, strain trk1, stronger effect = lower value 1.09 | locus YJL154C, strain vps35, stronger effect = lower value 1.01 | locus YJR066W, strain TOR1, stronger effect = lower value 0.919 | locus YKL160W, strain elf1, stronger effect = lower value 0.945 | locus YKR026C, strain gcn3, stronger effect = lower value 0.997 | locus YKR091W, strain srl3, stronger effect = lower value 1 | locus YLL001W, strain dnm1, stronger effect = lower value 0.921 | locus YLL026W, stronger effect = lower value 0.933 | locus YLL041C, strain sdh2, stronger effect = lower value 1.01 | locus YLR027C, strain aat2, stronger effect = lower value 0.931 | locus YLR113W, strain HOG1, stronger effect = lower value 1 | locus YLR221C, strain rsa3, stronger effect = lower value 0.939 | locus YLR258W, strain gsy2, stronger effect = lower value 0.964 | locus YLR262C, strain YPT6 (second series), stronger effect = lower value 0.901 | locus YLR320W, strain mms22, stronger effect = lower value 0.884 | locus YLR357W, strain rsc2, stronger effect = lower value 0.901 | locus YLR370C, strain arc18, stronger effect = lower value 0.931 | locus YLR384C, strain iki3, stronger effect = lower value 0.981 | locus YML120C, strain ndi1, stronger effect = lower value 0.95 | locus YMR125W, strain sto1, stronger effect = lower value 1.01 | locus YMR129W, stronger effect = lower value 0.991 | locus YMR205C, strain PFK2, stronger effect = lower value 0.943 | locus YMR231W, strain pep5, stronger effect = lower value 0.98 | locus YNL071W, strain lat1, stronger effect = lower value 0.952 | locus YNL183C, strain NPR1, stronger effect = lower value 0.956 | locus YNL322C, strain KRE1 (second series), stronger effect = lower value 0.995 | locus YNR049C, strain mso1, stronger effect = lower value 0.987 | locus YOR001W, strain rrp6, stronger effect = lower value 0.934 | locus YOR070C, strain gyp1, stronger effect = lower value 0.965 | locus YOR080W, strain dia2, stronger effect = lower value 0.937 | locus YOR083W, strain WHI5, stronger effect = lower value 0.896 | locus YOR231W, strain MKK1, stronger effect = lower value 0.994 | locus YOR265W, strain rbl2, stronger effect = lower value 0.966 | locus YOR270C, strain vph1, stronger effect = lower value 0.951 | locus YOR290C, strain snf2, stronger effect = lower value 0.948 | locus YPL078C, strain atp4, stronger effect = lower value 0.931 | locus YPL240C, strain hsp82, stronger effect = lower value 0.985 | locus YPL256C, strain CLN2, stronger effect = lower value 0.971

O=C(c1cccc([N+](=O)[O-])c1)c1cc2cc(Br)cc(Br)c2o1
inactive: locus YAL013W, strain DEP1, stronger effect = lower value 0.993 | locus YBR229C, strain ROT2, stronger effect = lower value 0.997 | locus YDL101C, strain DUN1, stronger effect = lower value 1.01 | locus YDL134C, strain PPH21, stronger effect = lower value 0.994 | [2] 0.952 | locus YEL061C, strain CIN8, stronger effect = lower value 0.983 | [11] 0.989 | locus YGR229C, strain SMI1, stronger effect = lower value 1 | [13] 0.837 | locus YHR087W, strain rtc3, stronger effect = lower value 0.981 | locus YJR043C, strain POL32, stronger effect = lower value 0.997 | [4] 0.975 | locus YKL190W, strain CNB1, stronger effect = lower value 0.996 | locus YLR039C, strain RIC1, stronger effect = lower value 0.954 | locus YLR058C, strain SHM2 (second series), stronger effect = lower value 0.994 | locus YLR085C, strain ARP6, stronger effect = lower value 0.847 | locus YLR262C, strain YPT6, stronger effect = lower value 0.974 | locus YML094W, strain GIM5, stronger effect = lower value 0.988 | locus YMR219W, strain ESC1, stronger effect = lower value 0.994 | locus YMR263W, strain SAP30, stronger effect = lower value 0.96 | locus YMR307W, strain GAS1, stronger effect = lower value 0.864 | [6] 0.988 | locus YNL298W, strain CLA4 (second series), stronger effect = lower value 0.948 | [12] 0.991 | locus YNR030W, strain Alg12, stronger effect = lower value 0.953 | locus YOL006C, strain TOP1, stronger effect = lower value 0.935 | locus YPL055C, strain LGE1, stronger effect = lower value 0.974 | [10] 0.942 | locus YPR135W, strain CTF4, stronger effect = lower value 0.964
